Inconclusive results are not listed. Active and inactive are the calls of the source. How the source made its calls: active means hit-call score of the fitted dose curve at least 0.9, where 1 is the maximum; inconclusive means response in the unintended direction; inactive means score below 0.9.

The test system of the experiment is Japanese medaka Peroxisome Proliferator-activated Receptor gamma (PPARg), gene 100304459. As to the kind of experiment: ATG_jmPPARg_EcoTox2: Attagene TRANS-FACTORIAL EcoTox-2 HepG2 Assay for Japanese medaka Peroxisome Proliferator-activated Receptor gamma (PPARg). As to the method: ATG_EcoTox2 is a cell-based, multiplexed assay created by modifying the existing Attagene TRANS-FACTORIAL system to include a panel of nuclear receptors from some or all the following species: human (Homo sapiens), african clawed frog (Xenopus laevis), rainbow trout (Oncorhynchus mykiss), japanese medaka (Oryzias latipes), and zebrafish (Danio rerio). The ECOTOX2-FACTORIAL format uses HepG2, a human liver cell line, with measurements taken at 24 hours after chemical dosing in a 24-well plate. ATG_jmPPARg_EcoTox2 is one of 29 assay components calculated in the ATG_EcoTox2 assay. It is designed to make measurements of mRNA induction, a form of inducible reporter, as detected with fluorescence intensity signals by Reverse transcription polymerase chain reaction (RT-PCR) and Capillary electrophoresis technology.The assay endpoint ATG_jmPPARg_EcoTox2 was analyzed in the positive analysis fitting direction relative to DMSO as the negative control and baseline of activity. Using a type of inducible reporter, measures of mRNA for gain-of-signal activity can be used to understand the reporter gene at the transcription factor-level as they relate to the gene PPARg. Furthermore, this assay endpoint can be referred to as a primary readout, because this assay has produced multiple assay endpoints where this one serves a reporter gene function. To generalize the intended target to other relatable targets, this assay endpoint is annotated to the nuclear receptor intended target family, where the subfamily is non-steroidal.
Human liver HepG2 cells are transiently transfected with multiple reporter transcription units (MRTUs) in 6-well plates using FuGene 6 reagent (Roche; 3 ml FuGene/1 mg DNA). The MRTU constructs are regulated by a cis-regulating element (promoter). Each RTU expresses a GAL4-UAS that regulates the transcription of a nearby target reporter gene sequence. A major difference between the CIS and TRANS system is that in CIS activities of endogenous TFs are measured, whereas the TRANS assay evaluates changes in activities of exogenous, chimeric NR-Gal4 proteins. […] At the end of 24 hour incubation, total RNA was isolated using TriZol reagent (Invitrogen). The isolated RNA is then reverse-transcribed using oligo(dT) primer and Mo-MLV reverse transcriptase (Invitrogen) with DNAse I (Ambion) treatment for 30 min. The one-tenth of the produced cDNA was amplified by PCR using Taq DNA polymerase (Invitrogen) and two reporter sequence-specific primers. The PCR products were fluorescently labeled by primer extension with 6-arboxyfluorescein (6-FAM) 5'-labeled reporter sequence-specific primer (2 min at 95 C, 20 s at 68 C and 10 min at 72 C) and these products were digested with 5U of HpaI (New England Biolabs) for 2h at 37 C. The fragments were purified using Qiaquick PCR columns (Qiagen), analyzed on an ABI 3130xL genetic analyzer (Applied Biosystems) with peak positions identified by using a set of X-rhodamine (ROX)-labeled MapMarker1000 molecular weight standards (BioVentures). The raw capillary electrophoresis data was processed using Attagraph software (Attagene).
Turning to `CC(c1cc2ccccc2s1)N(O)C(N)=O` (stereo not drawn), the compound was classed as inactive.
For the compound `CC(C)OC(=O)C(C)(C)Oc1ccc(C(=O)c2ccc(Cl)cc2)cc1`, the call was inactive.
The same measure, in the same setting: under `C[C@]12C=CC(=O)C=C1CC[C@@H]1[C@@H]2C(=O)C[C@@]2(C)[C@H]1CC[C@]2(O)C(=O)CO` stands “inactive”.
As usually defined, the AC50 is the concentration giving half of the maximal activity seen. As to `C=C(c1ccc(C(=O)O)cc1)c1cc2c(cc1C)C(C)(C)CCC2(C)C`, the AC50 was 5.55 µM (active).
Take `Cc1nc(-c2ccc(C(F)(F)F)cc2)sc1C(=O)NCc1ccc(OC(C)(C)C(=O)O)cc1`: the AC50 was 20.9 µM (active).
In the case of `Cc1ccc(C)c(OCCCC(C)(C)C(=O)O)c1`, the compound was classed as inactive.
As to `CN(CCOc1ccc(CC2SC(=O)NC2=O)cc1)c1ccccn1` (stereo not drawn), the call was inactive.
Still for that read-out and setting: under `Cc1c(C)c2c(c(C)c1O)CCC(C)(COc1ccc(CC3SC(=O)NC3=O)cc1)O2` (stereo not drawn) stands “inactive”.

The record behind these values is PubChem BioAssay AID2284353 (EPA ToxCast).
